Assay results reported in ChEMBL document CHEMBL3988442, “University of Dundee, Small-Polar-MMV Screening Library” (2021).

Experiments:
[1] = target: T1, Aspartate--tRNA(Asp/Asn) ligase (Mycobacterium tuberculosis (strain ATCC 25618 / H37Rv)) (UniProt P9WFW3); test: Assay for Asp RNA synthetase-1 from Mycobacterium tuberculosis; type: functional; design: scale not given: direction of the effect not stated beside the values; details: 30 µM; further: in the data most compounds retested in dose-response had high values
T1 sequence (whole entry): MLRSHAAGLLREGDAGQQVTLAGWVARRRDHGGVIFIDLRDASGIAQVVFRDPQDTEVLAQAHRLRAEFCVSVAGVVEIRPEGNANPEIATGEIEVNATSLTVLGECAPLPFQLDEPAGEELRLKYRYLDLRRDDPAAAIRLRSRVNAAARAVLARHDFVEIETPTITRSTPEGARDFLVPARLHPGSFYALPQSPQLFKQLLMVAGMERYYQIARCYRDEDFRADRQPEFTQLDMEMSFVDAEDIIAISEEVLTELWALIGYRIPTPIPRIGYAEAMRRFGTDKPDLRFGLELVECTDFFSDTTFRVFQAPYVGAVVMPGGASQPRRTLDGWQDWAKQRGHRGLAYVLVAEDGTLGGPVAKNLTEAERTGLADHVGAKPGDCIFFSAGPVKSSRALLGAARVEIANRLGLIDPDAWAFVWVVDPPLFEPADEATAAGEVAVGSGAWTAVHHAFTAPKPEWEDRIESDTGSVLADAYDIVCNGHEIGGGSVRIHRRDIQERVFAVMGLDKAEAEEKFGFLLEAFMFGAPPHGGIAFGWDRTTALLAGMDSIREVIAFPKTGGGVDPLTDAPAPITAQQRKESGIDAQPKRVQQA

[2] = target: Shiga toxin 2 (Escherichia coli O157:H7) (UniProt P09385+P09386); test: E. coli 0.157:H7 Shiga Toxin SOP - stx2 screening assay; type: functional; design: scale not given: direction of the effect not stated beside the values; details: 30 µM

Row | SMILES | Percent Effect [1] [%] | Percent Effect [2] [%]
1 | Cc1noc(C)c1CCC(=O)N1CCN(CCn2cccn2)CC1 | -5.26 | -11.4
2 | COc1ncccc1C(=O)Nc1nc2c(s1)CN(S(=O)(=O)C1CC1)CC2 | -4.8 | -20
3 | CO[C@@H]1CCN(Cc2cnn(C)c2)[C@@H]2CN(Cc3ccco3)C[C@@H]21 | -4.07 | -22
4 | CCCc1n[nH]c(C2CN(CCCOc3ccccc3)CCO2)n1 (centres undefined) | 0.946 | 5.54
5 | O=C(c1cnccn1)N1CCOC2(CCN(Cc3ccsc3)CC2)C1 | -1.8 | -12.9
6 | Cc1cc2ccccc2n1CCC(=O)NCc1ncc[nH]1 | -0.164 | 4.66
7 | CN1CCOC(CN(C(=O)CC2CCCC2)c2nccs2)C1 (centres undefined) | 6.38 | 27.4
8 | Cc1nc(COC[C@]23COC[C@H]2CN(Cc2ccoc2)C3)cs1 | -0.55 | 4.86
9 | CNc1cc2c(nn1)CCN(C(=O)c1cc(F)cc(F)c1)C2 | -0.49 | 12.4
10 | Cc1ccc2c(n1)N(CCN(C)C)CCN(C(=O)c1ccc[nH]1)C2 | 8.78 | -14.6
11 | Cc1noc(C)c1CN1CC[C@H]2OCC[C@@H](C(=O)NCC3CC3)[C@@H]2C1 | -1.49 | -13.8
12 | Cc1ccc(N2CCCC(NCc3cccc4c3OCCO4)C2)nn1 (centres undefined) | 4.13 | 19
13 | Cc1ccc(C(=O)N2CCC3(CC2)COC(COc2ccccn2)C3)o1 (centres undefined) | 4.9 | 5.7
14 | CS(=O)(=O)CCNC(=O)C1(c2cccc(Cl)c2)CCCCC1 | 1.2 | -20.3
15 | CCC(CC)C(CNC(=O)Nc1ccc(C)cc1)N1CCOCC1 (centres undefined) | -1.91 | -3.64
16 | Cc1cc(C)n(-c2cncc(NCCNC(=O)C(C)C)n2)n1 | 8.76 | 2.01
17 | Cn1ccc(C(=O)NC2CCN(c3ncccn3)CC2)cc1=O | 4.84 | 24.2
18 | Cc1cc(C(=O)NCC(C)N2CCc3ccccc32)no1 (centres undefined) | -0.278 | -26.5
19 | CC(C)c1ccsc1C(=O)N1CCCN(Cc2cscn2)CC1 | 6.6 | 14.7

Row | SMILES | Percent Effect [1] [%] | Percent Effect [2] [%]
20 | COC(=O)c1cccc(OCCn2nc(-c3cccs3)oc2=O)c1 | 3.9 | 25
21 | c1cncc(N2CCOCC3(CCCN(c4nncs4)C3)C2)c1 (centres undefined) | 2.36 | -5.55
22 | N#CC1(C(=O)N2CCN(c3nccs3)CC2)CCCCC1 | -2.57 | 33.3
23 | CCc1nccn1C1CCCN(C(=O)Cc2ccc(OC)c(F)c2)C1 (centres undefined) | -7.86 | 4.47
24 | CN1N=C(C(=O)N2CCCC(CCc3c(F)cccc3F)C2)CCC1=O (centres undefined) | -2.6 | 9.43
25 | Cc1ccc(C(O)CNCCn2cccn2)cc1C (centres undefined) | -5.54 | 2.86
26 | Cc1noc(CN2CCOC(CN(C)C)C2)n1 (centres undefined) | -7.81 | -10.9
27 | Cc1ccn(-c2cccc(C(=O)N3CCCC(n4ccnc4C)C3)c2)n1 (centres undefined) | -0.301 | -7.17
28 | Cc1cc(C)nc(Nc2cc(C3CCCN(C)C3)nc(C)n2)n1 (centres undefined) | 0.64 | -0.428
29 | CCc1ccc(CN(CCCn2ccnc2)Cc2ccc(C)s2)o1 | 2.1 | -1.1
30 | O=C(c1ccc[nH]1)N1CCn2cc(CN3CCCC3)nc2C1 | -2.37 | 0.78
31 | COCc1cccc(NC(C)C(=O)N(C)Cc2ccccc2)c1 (centres undefined) | -0.212 | -8.1
32 | O=C(COCC1CC1)N1CCCC(n2cncn2)C1 (centres undefined) | -4.03 | 18.2
33 | CN(Cc1ccccc1)C(=O)c1nc(S(C)(=O)=O)n2ccccc12 | -4.08 | 20.9
34 | Cc1ccc(NC(=O)c2cc(S(=O)(=O)N3CCCCC3)c[nH]2)cc1F | 1.97 | 17.8
35 | O=c1oc(-c2ccc(F)cc2)nn1CN1CCN(C2CCCC2)CC1 | 0.546 | -2.79
36 | N#Cc1ccccc1OCCN1CCC(N2CCNC2=O)CC1 | -0.816 | -50.9
37 | COC(=O)c1ccc(S(=O)(=O)NCc2cccnc2N(C)C)cc1 | -3.4 | 12
